# Several values for one entry are separate records, joined by “and”; a condition that tells them apart may be missing. Equal entries are not always repeated. Records with an inconclusive call do not appear. A call without a number means that no potency is given here. Activity calls are given as the source filed them. Unless noted, calls follow the shape of the dose curve; as a rule, active = well fitted curve in the direction sought with a large enough effect; inconclusive = small, poorly fitted or top-dose-only effect, or another doubt; inactive = no such curve, though single readings can be large; an effect the other way counts as inactive or inconclusive.
# What was measured:
# [1] = Cell Viability - BJ (AID 421; calls by dose curve;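 also: potency is read from the fitted curve at half-maximal effect; cells exposed to compound for 40 hours at 37 °C before readout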); details: BJ fibroblast viability, qHTS
# How it was run: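 Quantitative HTS: ATP depletion in BJ cells after 40 hr compound exposure in complete culture medium, detected with CellTiter-Glo; AC50 from standard Hill fits.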
# [2] = Cell Viability - MRC5 (AID 434; calls by dose curve;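 also: potency is read from the fitted curve at half-maximal effect; cells exposed to compound for 40 hours at 37 °C; potency reflects cytotoxicity seen as loss of intracellular ATP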); details: MRC5 lung fibroblast viability, qHTS
# How it was run: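 Decrease in intracellular ATP, quantified by luciferase light output, reflects compound toxicity toward MRC5 cells exposed for 40 hr in complete culture medium. Concentration-response curves, scaled between DMSO and 100 uM tamoxifen, gave AC50 values.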
# [3] = target: Mitogen-activated protein kinase 10 (Mus musculus) (UniProt Q61831); assay: JNK3 AlphaScreen Assay (AID 530; active = well fitted curve in either direction with a large enough effect, not every such curve was filed as active;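 also: kinase came from lysate of stimulated human HepG2 cells; signal reports phosphorylation of biotinylated GST-cJun 1-79 at Ser73 with 10 µM ATP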); details: JNK3 lysate, c-Jun phosphorylation; series mostly up to 57.1 µM
# How it was run: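 Phosphorylation of biotinylated GST-cJun(1-79) at Ser73 is measured by AlphaScreen proximity luminescence. Enzyme is JNK3 in HepG2 lysates activated with interleukin-1beta and tumor necrosis factor alpha; ATP is 10 uM final.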
# [4] = Cell Viability - NIH 3T3 (AID 541); details: NIH 3T3 cell viability, qHTS; activity change, negative = cytotoxicity: at 92.2 µM (top of the series); also: nearly all actives have a fitted effect of over 25% in size
# How it was run: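 Intracellular ATP (CellTiter-Glo luminescence, 20 min at room temperature) measured after 40 hr compound exposure at 37 °C of 1000 NIH 3T3 mouse fibroblasts/well in complete medium; AC50 derived by Hill-equation modelling of qHTS concentration-response curves.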
# [5] = Cell Viability - Mesenchymal (AID 546); details: mesenchymal cells viability, qHTS; activity change, negative = cytotoxicity: at 91.7 µM (top of the series);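 also: cells exposed to compound for 40 hours before reading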
# How it was run: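 In this qHTS cytotoxicity format, glomerulus-derived human mesenchymal kidney cells received compound for 40 hr, then luciferase-based ATP quantitation. Concentration-response data were fitted with the Hill equation.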
# [6] = Cellular Toxicity (caspase-3) HepG2 (AID 654); details: HepG2 caspase-3 activation, luminescence, 0% = DMSO only, 100% = tamoxifen; series mostly up to 92.2 µM;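 also: cells exposed to compound for 16 hours before reading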
# How it was run: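 Caspase 3/7 activation is measured as a luminescence increase (aminoluciferin substrate) after 16 h compound exposure of human hepatocarcinoma HepG2 cells. AC50 values are Hill fits, scaled between DMSO baseline and 100 uM tamoxifen stimulation.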
# [7] = Cellular Toxicity (caspase-3) HUV-EC-C (AID 656); details: HUV-EC-C cells, caspase-3 activation (apoptosis), vehicle = 0, 100 µM tamoxifen = 100%; series mostly up to 92.2 µM
# How it was run: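 Luminescent Caspase-Glo 3/7 readout after 16 h, 37 °C compound exposure of HUV-EC-C endothelial cells, 1000 per well, complete medium. AC50 derived by Hill fitting, with DMSO as baseline and 100 uM tamoxifen as full activation.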
# [8] = Cellular Toxicity (caspase-3) MRC-5 (AID 659); details: MRC-5 cells, luminescence, normalized: DMSO 0%, 10 µM staurosporine 100%; series mostly up to 91.7 µM
# How it was run: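 Apoptosis readout in MRC-5 cells: luciferase light generated after caspase 3/7 cleaves a peptide-aminoluciferin substrate, measured post 16 hr compound incubation at 37 °C.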
# [9] = Cellular Toxicity (caspase-3) Mesangial (AID 660); details: mesangial cells, normalized: DMSO 0%, 100 µM tamoxifen 100%; series mostly up to 91.7 µM;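 also: combined caspase 3 and 7 activity read by Caspase-Glo luminescence; cells exposed to compound for 16 h before the caspase read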
# How it was run: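 Caspase 3/7 activation measured by Caspase-Glo 3/7 luminescence (20 min, room temperature) following 16 h exposure of mesangial cells (1000/well); AC50 from Hill-equation fit, normalized to DMSO and 100 uM tamoxifen.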
# [10] = Cellular Toxicity (caspase-3) Hek293 (AID 664); details: HEK293 caspase-3 activation, DMSO = 0%, 100 µM tamoxifen = 100%; series mostly up to 92.2 µM;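 also: cells exposed to compound for 16 h at 37 °C before readout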
# How it was run: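 Concentration-response qHTS: caspase 3/7 activation measured by luminescent aminoluciferin substrate cleavage after 16 h compound exposure of Hek 293 cells. AC50 from Hill equation, with DMSO as basal and 100 uM tamoxifen as 100%.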
# [11] = Cellular Toxicity (caspase-3) Renal Proximal Tubule (AID 667); details: renal proximal tubule cells, primary cells freshly taken from rat, solvent-only wells 0%, staurosporine 100%; series mostly up to 91.7 µM;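 also: cells exposed to compound for 16 hours at 37 °C before detection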
# How it was run: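 Caspase 3/7 activation measured by luminescent aminoluciferin release in primary rat proximal tubule cells after 16 hr compound exposure at 37 °C. AC50 from Hill-fitted concentration-response, scaled between DMSO and 10 uM staurosporine.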
# [12] = MultiTox-Fluor Cytotoxicity Assay - LYMP1-003 - Live Cells (AID 962); details: LYMP1-003 lymphoblastoid cells, MultiTox-Fluor live-cell protease fluorescence; series mostly up to 92.2 µM;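 also: cells exposed to compound for 16 hours at 37 °C; cytotoxic hits lower the live-cell protease signal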
# How it was run: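 Live-cell protease activity (GF-AFC substrate, 405/510 nm, 60 min at room temperature) after 16 h, 37 C compound exposure of human lymphoblastoid LYMP1-003 cells; concentration-response fitted to the Hill equation for AC50.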
# [13] = Cell Viability - LYMP1-003 - Assay at 40 hr (AID 964); details: LYMP1-003 lymphoblastoid viability; series mostly up to 92.2 µM; also: nearly all actives have a fitted effect of over 60% in size
# How it was run: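 Viability is taken as cellular ATP, read by CellTiter-Glo luminescence after 40 h of compound exposure at 37 C. Cells: human lymphoblastoid line LYMP1-003 at 2500/well; AC50 values derived by Hill-equation fitting of concentration-response data.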
# [14] = Cell Viability - LYMP2-011 (AID 969); details: LYMP2-011 lymphoblastoid cells viability; series mostly up to 92.2 µM; also: nearly all actives have a fitted effect of over 60% in size
# How it was run: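 Cytotoxicity qHTS with ATP content as read-out: lymphoblastoid cells (2500/well) exposed to compound for 24 h at 37 C, then luciferase luminescence measured. Concentration-response data fitted with the standard Hill equation to give AC50.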
# [15] = Cell Viability - LYMP2-013 (AID 970); details: LYMP2-013 lymphoblastoid cells viability; series mostly up to 92.2 µM; also: nearly all actives have a fitted effect of over 55% in size
# How it was run: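 qHTS cytotoxicity: ATP-dependent luminescence (CellTiter-Glo, 30 min room temperature) read after 24 h compound exposure at 37 C of 2500 LYMP2-013 lymphoblastoid cells per well. Concentration-response fitted with Hill equation to give AC50.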
# [16] = Cell Viability - LYMP2-017 (AID 972); details: LYMP2-017 lymphoblastoid cell viability; series mostly up to 92.2 µM; also: nearly all actives have a fitted effect of over 55% in size
# How it was run: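 CellTiter-Glo luminescence (cellular ATP, 30 min RT) measured cytotoxicity after 24 hr compound treatment at 37 C. Cells were a human lymphoblastoid line, LYMP2-017, plated at 2500/well and incubated 5 hr first; concentration-response fitted with Hill equation for AC50.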
# [17] = Cell Viability - LYMP2-007 (AID 979); details: LYMP2-007 lymphoblastoid cell viability; series mostly up to 92.2 µM;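 also: cells exposed to compound for 24 h before reading; nearly all actives have a fitted effect of over 60% in size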
# How it was run: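 AC50 values come from Hill-equation fits of luminescent intracellular ATP (CellTiter-Glo, 30 min, room temperature) following 24 h compound exposure at 37 C. Cells: LYMP2-007 lymphoblastoid line, 2500 per well, in complete culture medium.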
# [18] = qHTS Assay for Identification of Small Molecule Inducers of Hypoxia Response (AID 2120; active = well fitted curve in the direction sought with a large enough effect in the signal ratio, with a control signal flat, not every such curve was filed as active; the % refers to the signal ratio); details: hypoxia response reporter cells, beta-lactamase ratio readout; series mostly up to 104 µM
# How it was run: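 Reporter induction read as the CCF4 blue/green (460nm/530nm) emission ratio after 2.5 h dye loading at room temperature. ME-180 HRE-beta-lactamase cells received titrated compounds for 17 h at 37 degrees Celsius; AC50 values derived.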
# [19] = qHTS assay for small molecule antagonists of retinoid X receptor alpha signaling (AID 588546); details: HEK293T RXRa-UAS-bla, beta-lactamase ratio, antagonist mode; measured here: W530 green channel, cytotoxicity proxy;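 also: cells stimulated with 9-cis-retinoic acid as agonist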
# How it was run: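 Beta-lactamase reporter inhibition, read as CCF4 fluorescence ratio (ex 405, em 460/530 nm) after 2 h at RT. HEK293T UAS-bla cells, 2500/well, were stimulated with 9-cis-RA at 500 or 100 nM final alongside test compound for 18 h at 37 C.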
# [20] = target: Peroxisome proliferator-activated receptor alpha (Homo sapiens) (UniProt Q07869); assay: qHTS assay for small molecule agonists of the peroxisome proliferator-activated receptor alpha (PPARalpha) signaling pathway (AID 651778); details: PathHunter PPARalpha complementation, chemiluminescence, 6 h; max response: stronger effect = higher value
# Chain of Peroxisome proliferator-activated receptor alpha (Homo sapiens) (Q07869 whole entry, looked up): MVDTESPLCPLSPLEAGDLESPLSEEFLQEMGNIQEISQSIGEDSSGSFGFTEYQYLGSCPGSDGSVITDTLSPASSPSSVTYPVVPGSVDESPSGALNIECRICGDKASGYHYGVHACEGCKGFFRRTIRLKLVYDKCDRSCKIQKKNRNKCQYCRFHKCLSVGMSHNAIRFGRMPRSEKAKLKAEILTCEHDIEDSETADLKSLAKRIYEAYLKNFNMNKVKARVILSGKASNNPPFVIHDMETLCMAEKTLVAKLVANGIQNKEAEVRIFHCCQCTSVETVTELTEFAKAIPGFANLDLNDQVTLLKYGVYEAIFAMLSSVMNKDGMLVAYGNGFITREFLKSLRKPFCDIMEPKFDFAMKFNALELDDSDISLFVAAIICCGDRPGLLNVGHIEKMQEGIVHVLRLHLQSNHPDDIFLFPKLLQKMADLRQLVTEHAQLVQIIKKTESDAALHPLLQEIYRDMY
# How it was run: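 Cells plated at 2,000/well and held overnight at 37 C, 5% CO2, then compound added by pin tool for 6 hr; after PathHunter detection reagent and 60 min at room temperature, chemiluminescence from enzyme complementation was read.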
Compound,Potency [1],Potency [2],Potency [3],Potency [4],"activity change, negative = cytotoxicity [5]",outcome [6],outcome [7],outcome [8],outcome [9],outcome [10],outcome [11],Potency [12],Potency [13],Potency [14],Potency [15],Potency [16],Potency [17],outcome [18],max response [19],max response [20]
CCO,> 92 µM (inactive),> 92 µM (inactive),inactive,inactive,-1.16% (inactive),inactive,inactive,inactive,inactive,inactive,inactive,inactive,inactive,inactive,inactive,inactive,inactive,inactive,-7.92%,-0.991% (inactive)
Clc1cc(Cl)c(Cl)c(Cl)c1Cl,> 92 µM (inactive),> 92 µM (inactive),inactive,inactive,-0.0158% (inactive),inactive,inactive,inactive,inactive,inactive,inactive,inactive,inactive,inactive,inactive,inactive,inactive,inactive,-5.69% and -1.37%,-5.3% (inactive) and -0.232% (inactive)
COc1ccccc1-c1nc(NC2CC2)c2ccccc2n1,,,inactive,,,,,,,,,,,,,,,,,
CCCCOCCO,> 92 µM (inactive),> 92 µM (inactive),inactive,inactive,1.27% (inactive) and 8.74% (inactive),inactive,inactive,inactive,inactive,inactive,inactive,inactive,inactive,inactive,inactive,inactive,inactive,inactive,-0.95% and -3.08% and -12.9%,-6.41% (inactive) and -1.42% (inactive) and -1.76% (inactive)
O=NO,> 92 µM (inactive),> 92 µM (inactive),inactive,inactive,-3.1% (inactive) and 3.16% (inactive),inactive,inactive,inactive,inactive,inactive,inactive,inactive,inactive,inactive,inactive,inactive,inactive,inactive,-4.23% and -6.24%,0.744% (inactive) and -3.6% (inactive)
CN(C)C=O,> 92 µM (inactive),> 92 µM (inactive),inactive,inactive,4.53% (inactive) and 11.4% (inactive),inactive,inactive,inactive,inactive,inactive,inactive,inactive,inactive,inactive,inactive,inactive,inactive,inactive,4.64% and -5.61%,18% (inactive) and -2.47% (inactive) and -1.42% (inactive)
CN(C)c1nc(-c2ccc3c(c2)OCO3)nc2ccccc12,,,inactive,,,,,,,,,,,,,,,,,
Cc1ccccc1C,> 92 µM (inactive),> 92 µM (inactive),,inactive,-15.1% (inactive) and 9.28% (inactive),inactive,inactive,inactive,inactive,inactive,inactive,inactive,inactive,inactive,inactive,inactive,inactive,inactive,-1.73% and -2.63%,1.03% (inactive) and -0.383% (inactive)
COc1cccc(-c2nc(N(C)C)c3ccccc3n2)c1,,,inactive,,,,,,,,,,,,,,,,,
Cc1cccc([N+](=O)[O-])c1C,> 92 µM (inactive),> 92 µM (inactive),inactive,inactive,1.97% (inactive),inactive,inactive,inactive,inactive,inactive,inactive,inactive,inactive,inactive,inactive,inactive,inactive,inactive,-3.46% and -5.25%,2.79% (inactive) and -1.9% (inactive)
c1ccc2c(c1)[nH]c1ccccc12,> 92 µM (inactive),> 92 µM (inactive),inactive,inactive,-7.62% (inactive),inactive,inactive,inactive,inactive,inactive,inactive,inactive,inactive,inactive,inactive,inactive,inactive,inactive,-0.129% and 3.48%,5.12% (inactive) and 0.259% (inactive)

# Reference: PubChem BioAssay (NCATS)
